An excerpt weighted towards active compounds, which were near 12% of everything screened.
Pf growth 48h: inhibits P. falciparum growth in the first generation, 48 h; AID 504832; 310,000 tested, 5.9% active; Potency, µM (doses to about 28.7 µM), without a hit: at the highest dose activity change, negative = inhibition, actives largely listed as inhibitors; P. falciparum luciferase growth in erythrocytes, 48 h; note: % is set by controls: 0 for no effect and ±100 for the full control effect
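Erythrocytes infected with P. falciparum carrying an integrated firefly luciferase reporter (2% hematocrit, 0.1% parasitemia final) were exposed to compounds in RPMI 1640 with 0.5% Albumax at 37 C, 5% CO2. Growth inhibition was scored as reduced luminescence.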
Pf growth 96h: P. falciparum growth inhibition at 96 hours | P. falciparum luciferase reporter growth, 96 h | Potency, µM (top dose mostly 28.7 µM), for the others: top-dose activity change, negative = inhibition, hits mostly inhibitors | 320,000 tested, 6.9% active | AID 504834; note: % is set by controls: 0 for no effect and ±100 for the full control effect
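P. falciparum expressing integrated firefly luciferase, in erythrocytes at 2% hematocrit, 0.05% parasitemia, incubated with compounds 96 h at 37 C, 5% CO2. Growth inhibition read as loss of luminescence; two-generation exposure targets delayed-death apicoplast inhibitors.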
SARS PLpro yeast: SARS-CoV PLP inhibition in yeast; AID 485353; S. cerevisiae expressing SARS-CoV PLpro, growth rescue; 330,000 tested, 0.19% active; Potency, µM (doses to about 32.9 µM), inactives show at the highest dose activity, positive = growth rescue, usual class: activators; calls by dose curve; note: 0% is about no effect; nearly all actives have a fitted effect of over 55% in size
Sm TGR block: S. mansoni TGR enzyme inhibition | 360,000 tested, 3% active | purified TGR, DTNB reduction, TNB absorbance 405 nm | Q962Y6 | Potency, µM (titrated, usually from 114 µM), inactives show top-dose activity change, negative = inhibition, hits mostly inhibitors | AID 485364; note: % is set by controls: 0 for no effect and ±100 for the full control effect; nearly all actives have a fitted effect of over 60% in size
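TGR 20 nM + NADPH 100 uM (dispensed conc.), cpd preinc 15 min RT; start with NADPH (500 uM addition) then DTNB (15 mM addition). Kinetic TNB absorbance, 405 nm filter. Four-parameter Hill fit across titration.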
The depositor's hits bear a star; ? = inconclusive; . = not tested or not shown. Unless noted, calls come from the whole dose curve; as a rule, active = well fitted curve in the direction sought with a large enough effect; inconclusive = small, poorly fitted or top-dose-only effect, or another doubt; inactive = no such curve, though single readings can be large; an effect the other way counts as inactive or inconclusive. Potency is the fitted concentration of half-maximal effect.

SMILES | Pf growth 48h | Pf growth 96h | SARS PLpro yeast | Sm TGR block
CCOC(=O)c1csc(NC(=O)c2cc(=O)c3ccccc3o2)n1 | 4% | 0.074µM* | 8% | 1%
COc1cccc(N2CCN(C(=O)c3cccnc3)CC2)c1 | -13% | . | 6% | 7%
Cn1cc(Cl)c(C(=O)OCC(=O)c2ccccc2)n1 | 30% | 13µM* | 0% | -6%
COc1ccc(CNC(=O)c2cc3ccccc3o2)cc1OC | -8% | 13µM* | -10% | 8%
O=C(Nc1ccc(Cl)cc1)Nc1ccc(Cl)c(Cl)c1 | 2.3µM* | 2.7µM* | -15% | -1%
COc1cc(OC)cc(-c2nnc(SCC(=O)N3CCOCC3)o2)c1 | 3.7µM* | 3% | ? | 0%
O=C(CN1C(=O)NC(Cc2ccccc2)C1=O)Nc1ccccc1 (stereo unspecified) | 23% | 29% | 4% | 0%
CN(CC(=O)Nc1ccc(F)cc1)C(=O)CN1C(=O)c2cccc([N+](=O)[O-])c2C1=O | -11% | ? | -9% | -17%
COc1cc2ncc(C(=O)c3ccccc3)c(N3CCN(Cc4ccccc4)CC3)c2cc1OC | 4.7µM* | ? | -1% | -15%
C/C(CC(=O)Nc1cccc2c1CCCC2)=N\NC(=O)c1cccc2ccccc12 | -6% | 13µM* | -11% | -2%
CC1CCN(c2ccc(NC(=O)Cn3c(=O)oc4ccccc43)cc2)CC1 | 21% | ? | -15% | ?
CN(C)S(=O)(=O)c1cccc(C(=O)N=C2N=C3C=CC(Cl)=CN3Cc3ccccc32)c1 | ? | ? | -2% | -11%
COc1cc(-c2ccc(-[n+]3nc(-c4ccccc4)nn3-c3ccc([N+](=O)[O-])cc3)c(OC)c2)ccc1-[n+]1nc(-c2ccccc2)nn1-c1ccc([N+](=O)[O-])cc1 | 5.4µM* | 6.7µM* | . | .
Oc1c(Br)cc(Br)cc1/C=N/c1nccs1 | ? | -16% | 1% | 4µM*
CCOC(=O)Cn1c(=NC(=O)c2ccc([N+](=O)[O-])s2)sc2ccccc21 | 9.3µM* | 3.7µM* | -57% | 6%
O=C(CCCn1c(=O)c2sccc2n(Cc2ccc(Cl)cc2)c1=O)NCc1ccc2c(c1)OCO2 | . | . | . | 6%
CCc1ccc(OCC(=O)N2CCc3ccccc32)cc1 | 37% | 41% | -6% | 8%
Cc1ccc(NC(=O)C2CCCN(S(=O)(=O)c3cccc4nsnc34)C2)c(C)c1 (stereo unspecified) | . | . | . | 9%
CCCn1c(SCC(=O)Nc2cc(Cl)ccc2OC)n[nH]c1=O | . | ? | 2% | 5%
N#Cc1ccccc1Cn1c(=O)n(CCCC(=O)NCc2ccc3c(c2)OCO3)c(=O)c2sccc21 | . | . | . | -6%
Cc1ccc(S(=O)(=O)N2CCCC2CNC(=O)C(=O)Nc2ccc(F)cc2F)cc1 (stereo unspecified) | -24% | ? | -3% | 0%
Cc1cc(C(=O)N2CCCC(CNS(=O)(=O)c3cccs3)C2)nn1C (stereo unspecified) | 1% | -18% | -1% | -11%
O=C(CCn1c(=O)[nH]c2ccsc2c1=O)N1CCc2ccccc2C1 | 11% | 10µM* | 2% | 3%
O=C(CCC(=O)N1CCOCC1)NCc1cccc(C(F)(F)F)c1 | ? | -16% | -1% | -17%
CCN(Cc1ccccc1)C(=O)Cn1c(=O)oc2cc(S(=O)(=O)N3CCCCCC3)ccc21 | . | . | . | -4%
SMILES | Pf growth 48h | Pf growth 96h | SARS PLpro yeast | Sm TGR block
O=C(c1cc2c(=O)oc3ccccc3c2s1)N1CCN(c2cccc(Cl)c2)CC1 | . | . | . | -2%
Cc1cccc(Cn2cnc3c(oc4ccccc43)c2=O)c1 | . | . | . | -1%
CC(NC(=O)COc1cc(=O)n(C)c2ccccc12)c1ccc2c(c1)OCCO2 (stereo unspecified) | 14% | 8.3µM* | 5% | 2%
Cc1cccc(N2C(=S)NC3c4ccccc4OC2(C)C3C(=O)N(C)C)c1 (stereo unspecified) | 4% | 9.3µM* | 4% | 0%
COC(=O)c1sc(NC(=O)/C=C/c2ccc(C)o2)nc1C | 153% | 84% | 6% | 45µM*
O=S(=O)(c1ccccc1)c1nnn2c1nc(NC1CCN(Cc3ccccc3)CC1)c1ccccc12 | ? | ? | -8% | 2%
COc1ccc(-c2csc(N(CC3CCCO3)C(=O)c3ccc(C)cc3)n2)cc1 (stereo unspecified) | 5.2µM* | 10µM* | 2% | -35%
CCOC(=O)c1ccc(N2C(=O)c3[nH]nc(-c4ccc(C)cc4)c3C2c2cccc(F)c2)cc1 (stereo unspecified) | . | . | . | -4%
CCN(CC)CCOC(=O)c1ccc(NC(=O)c2cc3c(s2)-c2ccccc2OC3)cc1 | . | . | . | 13%
COC(=O)c1cc2sc(C)cc2n1CC(=O)Nc1cccc(SC)c1 | . | . | . | 0%
Cn1nc(C(F)(F)F)cc1-c1ccc(S(N)(=O)=O)s1 | 27% | 62% | 1% | -6%
O=C1C=C(O)c2c(O)cccc2C1=O | -2% | -19% | -1% | 50µM*
CCCCCOC(=O)c1[nH]c2c(c1C)C(=O)CC(c1ccco1)C2 (stereo unspecified) | 0.66µM* | 23% | -3% | ?
Cc1ccc2nc(C)c3c(c2c1)N(c1ccc(F)cc1)CC3 | ? | 13µM* | 0% | 2%
CCOc1ccc(NC(=O)Cn2c(=O)n(CC3CCC(C(=O)NCCc4ccccc4)CC3)c(=O)c3ccccc32)cc1 (stereo unspecified) | . | . | . | -6%
CC(=O)c1ccc(N2CCN(S(=O)(=O)c3cc(-c4onc(C)c4C)ccc3C)CC2)cc1 | . | . | . | 0%
COc1ccc(-c2csc(N(CCCN(C)C)C(=O)c3ccc(C(C)(C)C)cc3)n2)cc1 | 13µM* | 16% | -6% | 9%
COc1ccccc1C1NC(=O)NC(C)=C1C(=O)OC1CCCC(C)C1 (stereo unspecified) | -1% | 20% | -5% | 0%
CCOC(=O)C1CCC(CN(Cc2ccc(Cl)cc2)S(=O)(=O)c2cccc(Cl)c2C)CC1 (stereo unspecified) | . | . | . | 9%
CCN(CC)S(=O)(=O)c1ccc(-c2nnc(SCC(=O)Nc3cc(OC)cc(OC)c3)o2)cc1 | 13µM* | . | 2% | -8%
CCc1ccc(Nc2n[n+](-c3ccccc3)c(-c3cccc(C)c3)s2)cc1 | ? | 8.3µM* | 3% | -33%
Cc1ccc2nc(Nc3nc(C)cc(-c4ccccc4)n3)[nH]c(=O)c2c1 | 3.3µM* | 6.6µM* | 1% | 1%
O=C(COc1ccccc1F)Nc1ccc2oc(-c3cccc(Cl)c3)nc2c1 | . | . | . | 8%
Cc1c(NS(=O)(=O)c2ccccc2)cc(C(C)C)c(O)c1S(=O)(=O)c1ccc(Cl)cc1 | . | . | . | 1%
CCOC(=O)Cn1c(=O)oc2ccc(C)cc21 | 45% | ? | -1% | .
CCOC(=O)c1ccccc1NS(=O)(=O)c1ccc(OCC)cc1 | . | 9.3µM* | -4% | 5%
CC(C)CCC(CC(C)O)c1n[nH]c(=S)n1-c1ccccc1 (stereo unspecified) | -1% | 2.3µM* | 0% | 6%
N#Cc1nc(-c2ccccc2F)oc1NCCN1CCOCC1 | . | 9.3µM* | 4% | ?
COc1ccc2cc(C(=O)C3CCCN(C(=O)C4=NN(C)C(=O)CC4)C3)ccc2c1 (stereo unspecified) | 0% | 5.2µM* | 2% | 2%
CN(C)C(=S)Nc1ccc(Cc2ccncc2)cc1 | -4% | 254% | -1% | -9%

Screening results (PubChem)
